We go through five compounds from PubChem BioAssay (EPA / NIEHS).

Read-out in assay [1]: Interleukin 2 (IL2), IL2 (gene 3558)
Kind of assay: BSK_BT_xIL2: BioMAP Diversity Plus: BT Assay for Interleukin 2 (IL2) Biomarker Activity (AID 2284245). The note with it: primary human B cells with PBMC. The method in brief: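 B cell + PBMC co-culture (human primary), compound added, 24 h incubation; secreted IL-2 measured multiplexed on Luminex xMAP; gain-of-signal fit vs DMSO.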

Read-out in assay [2]: Basic fibroblast growth factor (bFGF), FGF2 (gene 2247)
Kind of assay: BSK_MyoF_bFGF: BioMAP Diversity Plus: MyoF Assay for Basic fibroblast growth factor (bFGF) Biomarker Activity (AID 2284246). The note with it: primary human lung fibroblasts. In short, it runs like this:
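ELISA-measured bFGF level serves as the read-out, taken 24 h after chemical dosing of human lung fibroblasts. Values represent signal gain over the DMSO negative control.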

Read-out in assay [3]: Collagen IV, COL4A1 (gene 1282)
Kind of assay: BSK_MyoF_CollagenIV: BioMAP Diversity Plus: MyoF Assay for Collagen IV Biomarker Activity (AID 2284247). The note with it: primary human lung fibroblasts. The method in brief:
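Steps: dose human lung fibroblasts; culture 24 h; quantify Collagen IV by ELISA; fit increase versus DMSO control. Parallel SRB total-protein staining (0.1% SRB after 10% TCA fixation, 560 nm) tracks overt cytotoxicity.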

Read-out in assay [4]: Monokine induced gamma interferon (MIG), CXCL9 (gene 4283)
Nature of the assay: BSK_KF3CT_MIG: BioMAP Diversity Plus: KF3CT Assay for Monokine induced gamma interferon (MIG) Biomarker Activity (AID 2284248). The note with it: primary human keratinocytes with fibroblasts. The method in brief:
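Human keratinocyte–foreskin fibroblast co-culture; MIG measured by ELISA 24 h after chemical dosing, fitted upward versus DMSO. Cytotoxicity was assessed in parallel cultures by SRB total-protein staining read at 560 nm.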

Read-out in assay [5]: Vascular cell adhesion molecule 1 (VCAM1), VCAM1 (gene 7412)
Nature of the assay: BSK_BF4T_VCAM1: BioMAP Diversity Plus: BF4T Assay for Vascular cell adhesion molecule 1 (VCAM1) Biomarker Activity (AID 2284249). The note with it: primary human bronchial epithelial cells with fibroblasts. The method in brief: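 Human bronchial epithelial cell and dermal fibroblast co-culture exposed 24 h. VCAM-1 measured by ELISA; parallel SRB total-protein staining for cytotoxicity. Fitted in positive direction relative to DMSO.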

Read-out in assay [6]: Collagen I, COL1A1 (gene 1277)
Kind of assay: BSK_hDFCGF_CollagenI: BioMAP Diversity Plus: hDFCGF Assay for Collagen I Biomarker Activity (AID 2284250). The note with it: primary human foreskin fibroblasts. In short, it runs like this: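 Human skin primary fibroblasts dosed with test chemical, harvested at 24 h, Collagen I quantified by ELISA; parallel SRB staining (0.1% SRB after 10% TCA fixation, 560 nm) tracked cytotoxicity.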

Read-out in assay [7]: Interferon-inducible T-cell alpha chemoattractant (ITAC), CXCL11 (gene 6373)
Kind of assay: BSK_hDFCGF_ITAC: BioMAP Diversity Plus: hDFCGF Assay for Interferon-inducible T-cell alpha chemoattractant (ITAC) Biomarker Activity (AID 2284251). The note with it: primary human foreskin fibroblasts. The method in brief: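 ELISA readout of I-TAC after 24 h chemical exposure; human dermal foreskin fibroblast primary cells. Positive-direction fitting vs DMSO baseline. Parallel SRB total-protein staining (0.1% SRB after 10% TCA fixation, 560 nm) flags cytotoxicity.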

Read-out in assay [8]: Plasminogen activator inhibitor-1 (PAI1), SERPINE1 (gene 5054)
Nature of the assay: BSK_KF3CT_PAI1: BioMAP Diversity Plus: KF3CT Assay for Plasminogen activator inhibitor-1 (PAI1) Biomarker Activity (AID 2284252). The note with it: primary human keratinocytes with fibroblasts. The method in brief:
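ELISA read-out of PAI-1 taken 24 h after chemical treatment of a human skin primary co-culture of keratinocytes and foreskin fibroblasts. Increases over DMSO-treated wells defined activity.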

Read-out in assay [9]: Interleukin-8 (IL8), CXCL8 (gene 3576)
Kind of assay: BSK_KF3CT_IL8: BioMAP Diversity Plus: KF3CT Assay for Interleukin-8 (IL8) Biomarker Activity (AID 2284254). The note with it: primary human keratinocytes with fibroblasts. In short, it runs like this:
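Human keratinocyte/foreskin fibroblast co-culture dosed 24 h; IL-8 measured by ELISA relative to DMSO. Parallel cultures stained with SRB for total protein to flag cytotoxicity.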

Read-out in assay [10]: Macrophage Inflammatory Protein-1 Alpha (MIP1a), CCL3 (gene 6348)
Kind of assay: BSK_IMphg_MIP1a: BioMAP Diversity Plus: IMphg Assay for Macrophage Inflammatory Protein-1 Alpha (MIP1a) Biomarker Activity (AID 2284255). The note with it: primary human endothelial cells with macrophages. The method in brief: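 Co-culture of human venular endothelial cells and macrophages exposed to compounds for 24 h; MIP-1a measured by ELISA relative to DMSO. Cytotoxicity assessed in parallel cultures by sulforhodamine B total-protein staining at 560 nm.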

Read-out in assay [11]: Plasminogen activator inhibitor-1 (PAI1), SERPINE1 (gene 5054)
Kind of assay: BSK_MyoF_PAI1: BioMAP Diversity Plus: MyoF Assay for Plasminogen activator inhibitor-1 (PAI1) Biomarker Activity (AID 2284256).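 Further: PAI-1 read 24 h after compound addition.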 The note with it: primary human lung fibroblasts. In short, it runs like this: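 Primary human lung fibroblasts treated with chemical for 24 h; PAI-1 levels quantified by ELISA relative to DMSO. Cytotoxicity was assessed in parallel cultures by SRB total-protein staining (0.1% SRB after 10% TCA fixation, 560 nm).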

Read-out in assay [12]: CD69, CD69 (gene 969)
Kind of assay: BSK_IMphg_CD69: BioMAP Diversity Plus: IMphg Assay for CD69 Biomarker Activity (AID 2284257). The note with it: primary human endothelial cells with macrophages. In short, it runs like this: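 Human venular endothelial cells co-cultured with macrophages; CD69 quantified by ELISA 24 h after compound addition. Activity fitted in the positive direction relative to DMSO baseline; cytotoxicity tracked in parallel cultures via SRB total-protein staining.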

Read-out in assay [13]: Eotaxin 3, CCL26 (gene 10344)
Nature of the assay: BSK_BF4T_Eotaxin3: BioMAP Diversity Plus: BF4T Assay for Eotaxin 3 Biomarker Activity (AID 2284258). The note with it: primary human bronchial epithelial cells with fibroblasts. The method in brief:
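Co-culture of human bronchial epithelial cells and dermal fibroblasts, exposed to chemicals for 24 h versus DMSO. Eotaxin-3 quantified by ELISA; cytotoxicity checked in parallel cultures by sulforhodamine B total-protein staining.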

Read-out in assay [14]: Monocyte Chemoattractant Protein-1 (MCP1), CCL2 (gene 6347)
Kind of assay: BSK_BF4T_MCP1: BioMAP Diversity Plus: BF4T Assay for Monocyte Chemoattractant Protein-1 (MCP1) Biomarker Activity (AID 2284259). The note with it: primary human bronchial epithelial cells with fibroblasts. The method in brief: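 Co-culture of bronchial epithelial cells and dermal fibroblasts dosed with chemical; MCP-1 measured by ELISA 24 h later. Activity fitted in positive direction versus DMSO; cytotoxicity checked by SRB staining in parallel cultures.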

Read-out in assay [15]: Interleukin-8 (IL8), CXCL8 (gene 3576)
Nature of the assay: BSK_MyoF_IL8: BioMAP Diversity Plus: MyoF Assay for Interleukin-8 (IL8) Biomarker Activity (AID 2284261). The note with it: primary human lung fibroblasts. In short, it runs like this:
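Human lung fibroblast (MyoF system) cultures dosed for 24 h, then IL-8 measured by ELISA. Response taken relative to DMSO; parallel SRB total-protein staining for cytotoxicity.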

Read-out in assay [16]: CD90, THY1 (gene 7070)
Kind of assay: BSK_BF4T_CD90: BioMAP Diversity Plus: BF4T Assay for CD90 Biomarker Activity (AID 2284262). The note with it: primary human bronchial epithelial cells with fibroblasts. In short, it runs like this: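 Co-culture of human bronchial epithelial cells and dermal fibroblasts, 24 h compound exposure. Cell-surface CD90 measured by ELISA relative to DMSO; parallel SRB total-protein staining for cytotoxicity.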

Read-out in assay [17]: Decorin, DCN (gene 1634)
Nature of the assay: BSK_MyoF_Decorin: BioMAP Diversity Plus: MyoF Assay for Decorin Biomarker Activity (AID 2284265). The note with it: primary human lung fibroblasts. In short, it runs like this:
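Human lung fibroblast cultures were dosed for 24 h, and decorin was then measured by ELISA. Parallel cultures were stained with sulforhodamine B for total protein as a cytotoxicity check. Gain of signal was fitted relative to DMSO.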

Read-out in assay [18]: KRT18 (gene 3875)
Kind of assay: BSK_BF4T_Keratin818: BioMAP Diversity Plus: BF4T Assay for Keratin 818 Biomarker Activity (AID 2284266). The note with it: primary human bronchial epithelial cells with fibroblasts. The method in brief: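 Co-culture of human bronchial epithelial cells and dermal fibroblasts, chemical exposure 24 h. Keratin 8/18 measured by ELISA; positive-direction fit vs DMSO. SRB total protein run in parallel cultures for cytotoxicity.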

Assay [19] can be described thus: BSK_MyoF_SRB: Viability Assessment in the BioMAP Diversity Plus: MyoF Assay (AID 2284267).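 Further: total protein by SRB absorbance in parallel cultures as cytotoxicity measure.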 The note with it: primary human lung fibroblasts. In short, it runs like this:
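Read-out is SRB absorbance at 560 nm, reflecting total protein in parallel lung fibroblast cultures harvested 24 h after compound addition. Cells were TCA-fixed (10%) and stained with 0.1% SRB; activity is referenced to DMSO.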

Read-out in assay [20]: Matrix Metallopeptidase 1 (MMP1), MMP1 (gene 4312)
Nature of the assay: BSK_MyoF_MMP1: BioMAP Diversity Plus: MyoF Assay for Matrix Metallopeptidase 1 (MMP1) Biomarker Activity (AID 2284268). The note with it: primary human lung fibroblasts. In short, it runs like this:
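Human lung fibroblast primary cells; MMP1 measured by ELISA 24 h after dosing, fitted in the positive direction relative to DMSO. Parallel SRB staining (0.1%, after 10% TCA fixation, 560 nm) assesses overt cytotoxicity.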

“And” between values parts separate entries of the source, which are not always exact repeats. Equal entries are not always repeated. Some structures have more than one record in an assay (separate samples or runs), and their calls can disagree. The source made the active and inactive calls. How the source made its calls: active means hit-call score of the fitted dose curve at least 0.9, where 1 is the maximum; inactive means score below 0.9.

For the compound `COC(=O)C(F)(F)C(F)(F)OC(F)(C(F)(F)F)C(F)(F)OC(F)=C(F)F` (stereo unspecified), the result in assay [1], in [2], in assay [3], in [4], in assay [5] and in assay [6] was inactive. Besides, the result in assay [8], in assay [9], in assay [10], in [11], in assay [12] and in assay [13] was inactive. Besides, the outcome in assay [14], in [15], in assay [16], in [17], in [18] and in assay [19] was inactive. Besides, the result in assay [20] was inactive. Besides, the AC50 in assay [7] is 4.67 µM (active) and 5.4 µM (active); in assay [14], 5.24 µM (active); in [15], 1.29 µM (active).
In the case of `COP(=O)(O)OC`, the result in [1], in assay [2], in [3], in [11], in [15] and in [17] was inactive. Further, the outcome in assay [19] and in assay [20] was inactive.
`O=S1(=O)OCC2C(CO1)C1(Cl)C(Cl)=C(Cl)C2(Cl)C1(Cl)Cl` (stereo unspecified): in assay [1], the concentration at half-maximal activity (AC50) is 20 µM (active). Besides, the outcome in [2], in [3], in [11], in assay [15], in assay [17] and in assay [19] was inactive. Moreover, the result in [20] was inactive.
Take `OCC(F)(F)OC(F)(F)C(F)(F)OC(F)(F)CO`: the outcome in assay [1], in assay [2], in assay [3], in assay [4], in [5] and in assay [6] was inactive. For the same compound, the outcome in assay [7], in assay [8], in assay [9], in assay [10], in assay [11] and in [12] was inactive. Further, the result in assay [13], in [14], in assay [15], in assay [16], in [17] and in assay [18] was inactive. Besides, the outcome in [19] and in assay [20] was inactive.
For the compound `CCCCC(CC)COC(=O)c1c(Br)c(Br)c(Br)c(Br)c1C(=O)OCC(CC)CCCC` (stereo unspecified), the outcome in assay [1], in [2], in [3], in [11], in assay [15] and in [17] was inactive. Besides, the result in [19] and in assay [20] was inactive.

One may read the AC50 as the concentration giving half of the maximal activity seen.
